Screening data from PubChem BioAssay.
Compounds with a hit are over-represented: about 4.3% of the library has one in this group of screens.
MITF TRPM1 inh: inhibitors of MITF-dependent TRPM1 promoter reporter, primary screen, cell-based, SK-MEL-5, single point, luciferase | SK-MEL-5 TRPM1 promoter luciferase, 24 h | inhibition, % at 12.5 µM | 0.83% of 330,000 active;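 active = mean inhibition across replicates of 60% or more, whatever share of single replicates reaches that level; inconclusive = some that reach 60%, reason not given; inactive = mean inhibition across replicates below 60%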
CHOP inh: inhibitors of CHOP promoter induction, primary screen, cell-based, unfolded protein response, luciferase reporter; inhibition, % at 10 µM; 3.8% of 220,000 active; CHO-K1 CHOP-promoter luciferase, tunicamycin-induced, 15-18 h; AID 2732, 2010;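 active = compounds that reduced the stress-induced luciferase reporter signal by more than about 70% of percent inhibition, limit read from the data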;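 also: 0% = tunicamycin plus vehicle and 100% = wells without tunicamycin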
Peg3 prom inh-1: Peg3 promoter-driven luciferase inhibitors, primary screen, cell-based, HeLa, luciferase luminescence | HeLa PEG-Prom luciferase reporter, overnight | inhibition, % at 20 µM | 1.7% of 360,000 active;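 active = inhibition of at least 50% at 20 µM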
CF NFkB inh: inhibitors of PAF-induced NF-kB signaling, primary screen, cell-based, GFP fluorescence, uHTS; KKLEB NF-kB-GFP reporter, GFP fluorescence overnight; inhibition, % at 5 µM; 0.86% of 360,000 active; AID 588850, 2011;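 active = at least 50% inhibition at 5 µM, scaled per plate between neutral and stimulator controls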;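 also: PAF is a Pseudomonas aeruginosa culture filtrate used as stimulus; plate controls were PAF-stimulated DMSO wells for no effect and unstimulated DMSO wells for full effect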
KKLEB tox: cytotoxicity in KKLEB CF airway cells, primary screen, cytotoxicity control for CF NF-kB inhibitor project, cell-based, uHTS, fluorescence assay plates; KKLEB CF airway cells viability, ATPlite luminescence, overnight; hits give low values; cells stimulated with P. aeruginosa culture filtrate; activity change (cytotoxicity), % at 5 µM; 0.36% of 360,000 active; AID 602141, 2011;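 active = corrected activity change at or below -50% at 5 µM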
HIF-2a inh: HIF-2a reporter inhibitors, primary screen, luminescence, 786-0 RCC cells; 786-0 RCC cells HIF-2a reporter, luciferase luminescence, overnight; inhibition, % at 18.8 µM; 0.72% of 360,000 active; AID 624352, 2012;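 active = inhibition of the luminescence signal of 40% or more relative to plate controls, in a single-dose primary screen at 18.75 µM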
CHOP confirm: retest of CHOP induction inhibitors, confirmation, cell-based; shares compounds with CHOP inh; CHO-CHOP promoter luciferase reporter, tunicamycin-induced, luminescence; inhibition, % at 10 µM; 45% of 2,100 active; AID 504437, 2011;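 active = mean of three repeat readings of reporter signal inhibition above a set limit, cut at about 70% in these data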;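 also: 0% = tunicamycin plus vehicle and 100% = wells lacking tunicamycin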
Peg3 prom inh-2: Peg3 promoter reporter inhibitors, retest, confirmation, cell-based, HeLa, luciferase reporter, single concentration. shares compounds with Peg3 prom inh-1. HeLa PEG-Prom luciferase reporter, luminescence, overnight. inhibition, % at 20 µM. 84% of 1,300 active. AID 602417, 2012;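 active = at 20 µM dose, 40% or more inhibition averaged across four replicates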
* marks the source's active call; other numbers are inactive results; ? = inconclusive; . = not tested or not shown.

SMILES	MITF TRPM1 inh	CHOP inh	Peg3 prom inh-1	CF NFkB inh	KKLEB tox	HIF-2a inh	CHOP confirm	Peg3 prom inh-2
O=C(CCN1C(=O)/C(=C/c2ccc(Cl)cc2)SC1=S)Nc1cccc(C(=O)O)c1	4	.	-5	-5	-10	-3	.	.
Cc1cc(/C=N/n2cnnc2)c(C)n1-c1ccc(OCc2ccc(F)cc2)cc1	24	.	-22	13	-12	-73	111*	.
CCC1(c2ccccc2)NC(=O)N(CC(=O)Nc2ccc(N3CCCC3)cc2C)C1=O (stereo not given)	14	.	15	10	-7	7	.	.
OC(CN1CCN(c2cccc(C(F)(F)F)c2)CC1)c1c[nH]c2ccccc12 (stereo not given)	9	97*	12	6	-4	34	47	.
Cc1c(C(=O)NC2CCCc3ccccc32)cccc1[N+](=O)[O-] (stereo not given)	1	.	7	-10	-2	9	.	.
O=C(Nc1nccs1)c1cc2c(s1)CCCCC2	46	98*	58*	-11	-54*	51*	78*	16
COc1ccc(C(=O)Nc2nnc(-c3ccco3)s2)cc1	34	107*	63*	23	-27	-43	73*	-39
CCc1nc(N=Nc2c(O)[nH]c3ccccc23)c2c3c(sc2n1)CCC3	50	101*	85*	-38	21	-16	35	10
CCCOC(=O)c1cccc(Nc2nc(-c3cccnc3)nc3ccccc23)c1	48	96*	96*	0	-22	21	56	95*
CCC(C)(C)c1ccc(Oc2ccc(N)cc2)cc1	98*	108*	72*	-28	4	88*	125*	91*
NC(=O)CC(NC(=O)Cc1cccc2ccccc12)c1ccc(NCCOc2ccccc2)c([N+](=O)[O-])c1 (stereo not given)	-16	101*	54*	-15	-19	11	112*	27
Fc1ccc(-c2nn(-c3ccccc3)cc2CNCc2ccccc2)cc1	-3	101*	62*	0	-10	5	123*	17
CCC1(c2ccccc2)NC(=O)N(CC(=O)N(CC(=O)Nc2ccccc2C(F)(F)F)Cc2ccco2)C1=O (stereo not given)	10	.	-8	-14	8	2	.	.
COc1cc(CNC(C)(C)CO)ccc1OCC(=O)NC(C)(C)C	6	9	11	-35	26	14	.	.
CC(C)(C)S(=O)(=O)c1nc2ccccc2s1	-11	6	-5	-1	-12	6	.	.
O=C(c1ccc(Br)o1)N1CCN(c2ccc3nnc(-c4ccccc4)n3n2)CC1	-1	-11	16	4	-6	2	.	.
COC(=O)c1c(NC(=O)Cc2ccccc2)sc(C)c1C	-1	39	-4	-3	-11	-19	.	.
COc1ccc(Oc2c(C=O)c3ccccc3n2C)cc1	0	19	-21	28	-6	19	.	.
Cc1ccc(-c2nc(C(Cl)Cl)c3ccccc3n2)cc1	17	103*	111*	16	-25	-86	100*	99*
CC1CCN(c2ncnc3c2cnn3-c2ccccc2)CC1	-58	69	-387	-25	-30	-222	.	.
O=C(CC[C@H]1O[C@@H](n2ccc(=O)[nH]c2=O)[C@H](O)[C@@H]1O)N[C@@H](Cc1ccccc1)C(=O)NCc1ccccc1	.	.	-1	-6	4	13	.	.
Cc1ccc(-n2c(N)c(C(=O)Nc3c(C)n(C)n(-c4ccccc4)c3=O)c3nc4ccccc4nc32)cc1	0	107*	76*	15	-47	-13	55	51*
Cc1cc(C2=NNC(=NC3CC3)SC2)c(C)n1-c1ccccc1F	99*	105*	104*	-16	-58*	89*	125*	98*
CCCCOC(=O)c1ccc(NC(=O)c2ccoc2C)cc1	-53	101*	-216	4	-8	-161	47	.
CC(O)[C@H]1CN=C(N)N1CCc1cc(C(F)(F)F)cc(C(F)(F)F)c1 (stereo not given in full)	-8	11	3	5	0	-2	.	.
SMILES	MITF TRPM1 inh	CHOP inh	Peg3 prom inh-1	CF NFkB inh	KKLEB tox	HIF-2a inh	CHOP confirm	Peg3 prom inh-2
Cn1c(=O)c2c(nc(SCCCC#N)n2Cc2c(F)cccc2Cl)n(C)c1=O	-4	-7	6	0	-2	6	.	.
CCOc1ccc(S(=O)(=O)N2CCC(C(=O)NCc3ccncc3)CC2)cc1Cl	13	.	23	4	-6	9	.	.
COCc1cc(C)n(CC(=O)Nc2ccc3c(c2)OCO3)c(=O)c1C#N	1	.	-11	3	-8	12	.	.
COc1ccccc1CN1C[C@@H]2C[C@@H](c3[nH]c4c(C)cccc4c3C)N3CCC[C@@]23C1=O	4	15	20	9	4	8	.	.
O=C(N/N=C/c1ccccc1Cl)c1n[nH]c2c1CCCC2	67*	107*	78*	15	-21	-17	83*	16
NC(N)=NS(=O)(=O)c1ccc(NC(=S)NC(=O)Cc2ccc(Cl)cc2)cc1	8	.	27	-7	-12	21	.	.
COc1ccccc1CNC(=O)c1c(N)n(CCCN2CCOCC2)c2nc3ccccc3nc12	-10	96*	60*	-6	-2	-51	40	85*
COc1cccc(/C=C2\SC(=S)N(CCCC(=O)Nc3ccc(C(=O)O)cc3)C2=O)c1	-6	.	-9	-4	-3	-25	.	.
Cc1cc(Sc2ncnc(N)c2[N+](=O)[O-])ncn1	78*	106*	106*	66*	5	16	61	100*
COc1cccc(Oc2ccc(C(F)(F)F)cc2N)c1	-72	54	-97	4	-10	-117	.	.
Nc1c(C(=O)Nc2nc3ccccc3s2)sc2nc(-c3cccs3)ccc12	?	102*	95*	12	-41	-40	82*	64*
CN(C)c1ccc(-c2nc3ccccn3c2/N=C/c2ccc(Br)cc2)cc1	-3	98*	54*	-8	-9	36	75*	41*
